{"source": "the supplement of paper PMC4166925", "note": "± gives the standard deviation of the averaged measurements. Whole data set: some 33,000 sequences, median “E-score (dimensionless, -0.5 to 0.5)” near -0.049, cut for the highest 2% near 0.37. The full list was thinned out, with the highest values kept by preference.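 Also: 200 nM protein in PBS on universal arrays averaged over duplicate arrays.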", "data": [{"system": "T1, PmTbr T-box DNA-binding domain (GST fusion)", "T1 sequence": "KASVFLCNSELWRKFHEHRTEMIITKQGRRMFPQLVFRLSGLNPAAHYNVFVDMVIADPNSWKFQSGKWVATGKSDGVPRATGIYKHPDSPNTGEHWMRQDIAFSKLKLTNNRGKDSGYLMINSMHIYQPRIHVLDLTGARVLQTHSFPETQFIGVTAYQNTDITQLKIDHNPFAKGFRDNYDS", "assay": "PBM E-score of 8-mer (E-score (dimensionless, -0.5 to 0.5)); Tbr is Tbrain of the sea star Patiria miniata (Pm) or the sea urchin Strongylocentrotus purpuratus (Sp); higher = stronger binding preference", "details": "the construct has about 5 more residues each side", "experimental": "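Universal protein-binding microarray (Agilent AMADID 016060, 60-bp probes with a 35-bp variable region) incubated with 200 nM GST-fused Patiria miniata Tbr T-box DNA-binding domain (residues 272-466) in PBS pH 7.5. Scored for every ungapped 8-mer (given with its reverse complement) by the Universal PBM Analysis Suite as E-score (modified Wilcoxon-Mann-Whitney enrichment, range -0.5 to 0.5; >0.45 counts as bound) and Z-score of median probe intensity. Two replicate arrays (datasets 1 and 2).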", "values": [{"sequence": "CCCTTGGA", "PBM E-score of 8-mer": "-0.13 ± 0.033"}, {"sequence": "CGAGAACA", "PBM E-score of 8-mer": "0.2 ± 0.0064"}, {"sequence": "AGGCGACC", "PBM E-score of 8-mer": "-0.13 ± 0.17"}, {"sequence": "GTACCTAA", "PBM E-score of 8-mer": "-0.248 ± 0.013"}, {"sequence": "TATGCGAA", "PBM E-score of 8-mer": "0.157 ± 0.0088"}, {"sequence": "AGTCACAG", "PBM E-score of 8-mer": "0.135 ± 0.054"}, {"sequence": "CTACATGA", "PBM E-score of 8-mer": "-0.0685 ± 0.044"}, {"sequence": "ATTATCAC", "PBM E-score of 8-mer": "0.38 ± 0.053"}, {"sequence": "ACTGTCAA", "PBM E-score of 8-mer": "0.162 ± 0.028"}, {"sequence": "ACTACGTA", "PBM E-score of 8-mer": "-0.156 ± 0.012"}, {"sequence": "ATAGAACC", "PBM E-score of 8-mer": "-0.0785 ± 0.034"}, {"sequence": "ATCGCGAA", "PBM E-score of 8-mer": "0.335 ± 0.046"}, {"sequence": "CTGCCCTC", "PBM E-score of 8-mer": "-0.067 ± 0.048"}, {"sequence": "GGTGCTAC", "PBM E-score of 8-mer": "0.434 ± 0.0055"}, {"sequence": "CAGGTGAC", "PBM E-score of 8-mer": "0.4485 ± 0.0027"}, {"sequence": "ATCGCACC", "PBM E-score of 8-mer": "0.4642 ± 0.0032"}, {"sequence": "GAGTGCCA", "PBM E-score of 8-mer": "0.242 ± 0.0057"}, {"sequence": "ACTCGCGA", "PBM E-score of 8-mer": "0.38 ± 0.0065"}, {"sequence": "ATTAGGTG", "PBM E-score of 8-mer": "0.374 ± 0.0089"}, {"sequence": "GTATCCAC", "PBM E-score of 8-mer": "0.0223 ± 0.03"}, {"sequence": "GGTGTTAA", "PBM E-score of 8-mer": "0.479 ± 0.0049"}, {"sequence": "CCGGTGAG", "PBM E-score of 8-mer": "0.0229 ± 0.12"}, {"sequence": "AACCTTGG", "PBM E-score of 8-mer": "-0.183 ± 0.041"}, {"sequence": "ACGGGCGC", "PBM E-score of 8-mer": "0.0455 ± 0.05"}, {"sequence": "CTGACCTA", "PBM E-score of 8-mer": "-0.194 ± 0.079"}, {"sequence": "AGCACCGC", "PBM E-score of 8-mer": "0.0529 ± 0.038"}, {"sequence": "AAATGTGC", "PBM E-score of 8-mer": "0.206 ± 0.049"}, {"sequence": "AAGGTGAA", "PBM E-score of 8-mer": "0.185 ± 0.013"}, {"sequence": "CCTCTTAG", "PBM E-score of 8-mer": "-0.103 ± 0.0023"}, {"sequence": "AGGCCCCC", "PBM E-score of 8-mer": "-0.332 ± 0.014"}, {"sequence": "CATCTGCC", "PBM E-score of 8-mer": "-0.176 ± 0.007"}, {"sequence": "AAACCATC", "PBM E-score of 8-mer": "-0.0959 ± 0.018"}, {"sequence": "AAGTGTAA", "PBM E-score of 8-mer": "0.381 ± 0.05"}, {"sequence": "ACTGACAA", "PBM E-score of 8-mer": "0.166 ± 0.009"}, {"sequence": "CCCCTCTA", "PBM E-score of 8-mer": "-0.143 ± 0.088"}, {"sequence": "CGCGAACA", "PBM E-score of 8-mer": "0.328 ± 0.007"}, {"sequence": "ATCGACAC", "PBM E-score of 8-mer": "0.398 ± 0.025"}, {"sequence": "GTAGGTTA", "PBM E-score of 8-mer": "-0.189 ± 0.025"}, {"sequence": "ATCTCACG", "PBM E-score of 8-mer": "0.294 ± 0.016"}, {"sequence": "AAAGGTCA", "PBM E-score of 8-mer": "-0.303 ± 0.043"}, {"sequence": "GTGTTACA", "PBM E-score of 8-mer": "0.386 ± 0.013"}, {"sequence": "AGAAGGTA", "PBM E-score of 8-mer": "-0.2003 ± 0.00059"}, {"sequence": "ACCTTCCA", "PBM E-score of 8-mer": "0.0703 ± 0.049"}, {"sequence": "ACACCACA", "PBM E-score of 8-mer": "0.377 ± 0.008"}, {"sequence": "AGTTCTTC", "PBM E-score of 8-mer": "-0.293 ± 0.02"}, {"sequence": "TAGTGCCA", "PBM E-score of 8-mer": "0.249 ± 0.0097"}, {"sequence": "CACAGCTG", "PBM E-score of 8-mer": "0.296 ± 0.0054"}, {"sequence": "GACAACAA", "PBM E-score of 8-mer": "0.194 ± 0.046"}, {"sequence": "CACGGGTC", "PBM E-score of 8-mer": "0.0871 ± 0.051"}, {"sequence": "ATTATCCG", "PBM E-score of 8-mer": "-0.0296 ± 0.042"}, {"sequence": "CACGTCCG", "PBM E-score of 8-mer": "0.26 ± 0.0099"}, {"sequence": "CAGGTAGC", "PBM E-score of 8-mer": "-0.062 ± 0.011"}, {"sequence": "GGTGAGAA", "PBM E-score of 8-mer": "0.4754 ± 0.0012"}, {"sequence": "CACCTTAA", "PBM E-score of 8-mer": "0.385 ± 0.011"}, {"sequence": "CCCACCTC", "PBM E-score of 8-mer": "0.2907 ± 0.0021"}, {"sequence": "GGTCAACA", "PBM E-score of 8-mer": "0.123 ± 0.0043"}, {"sequence": "AAGTGCGC", "PBM E-score of 8-mer": "0.138 ± 0.026"}, {"sequence": "AGGCGTTG", "PBM E-score of 8-mer": "0.369 ± 0.0053"}, {"sequence": "AAGCGCGC", "PBM E-score of 8-mer": "0.106 ± 0.015"}, {"sequence": "CCACACCC", "PBM E-score of 8-mer": "0.395 ± 0.028"}, {"sequence": "CACGCAAC", "PBM E-score of 8-mer": "0.024 ± 0.02"}, {"sequence": "ACCCCCTC", "PBM E-score of 8-mer": "-0.00817 ± 0.062"}, {"sequence": "GAGCTTCA", "PBM E-score of 8-mer": "-0.137 ± 0.0098"}, {"sequence": "CGGGGTTA", "PBM E-score of 8-mer": "-0.195 ± 0.071"}, {"sequence": "ATTCACAA", "PBM E-score of 8-mer": "0.247 ± 0.024"}, {"sequence": "CAGTGCGC", "PBM E-score of 8-mer": "-0.0646 ± 0.032"}, {"sequence": "CGGTGCGA", "PBM E-score of 8-mer": "0.35 ± 0.017"}, {"sequence": "GTGCCAAC", "PBM E-score of 8-mer": "0.403 ± 0.0056"}, {"sequence": "GACCTTAA", "PBM E-score of 8-mer": "-0.136 ± 0.0073"}, {"sequence": "ATTCGCGC", "PBM E-score of 8-mer": "0.39 ± 0.021"}, {"sequence": "ACGAAACG", "PBM E-score of 8-mer": "0.16 ± 0.01"}, {"sequence": "CTACAGAG", "PBM E-score of 8-mer": "-0.187 ± 0.022"}, {"sequence": "ACGTGAGA", "PBM E-score of 8-mer": "0.349 ± 0.0086"}, {"sequence": "TCGATTCA", "PBM E-score of 8-mer": "0.0262 ± 0.015"}, {"sequence": "TATAGCAA", "PBM E-score of 8-mer": "-0.0376 ± 0.033"}, {"sequence": "GACTCAGA", "PBM E-score of 8-mer": "-0.213 ± 0.097"}, {"sequence": "CTTAAGAC", "PBM E-score of 8-mer": "-0.218 ± 0.055"}, {"sequence": "CCACCTAG", "PBM E-score of 8-mer": "0.264 ± 0.0049"}, {"sequence": "CGTGACGC", "PBM E-score of 8-mer": "0.232 ± 0.0054"}, {"sequence": "CAGTACCA", "PBM E-score of 8-mer": "-0.0345 ± 0.056"}, {"sequence": "TAGTGCGA", "PBM E-score of 8-mer": "0.4056 ± 0.0024"}, {"sequence": "ACCATTGG", "PBM E-score of 8-mer": "-0.068 ± 0.046"}, {"sequence": "ACGTGTCT", "PBM E-score of 8-mer": "0.198 ± 0.0036"}, {"sequence": "CAAATTCG", "PBM E-score of 8-mer": "0.0471 ± 0.029"}, {"sequence": "AAAAGGTT", "PBM E-score of 8-mer": "-0.0316 ± 0.041"}, {"sequence": "CACCCATC", "PBM E-score of 8-mer": "0.201 ± 0.011"}, {"sequence": "GCAACAAC", "PBM E-score of 8-mer": "0.0808 ± 0.019"}, {"sequence": "GGTGATAC", "PBM E-score of 8-mer": "0.364 ± 0.025"}]}]}
